In PubChem BioAssay (NCI):
About 79,000 compounds went through this panel and 15% of them were active in at least one assay; those are over-represented in the sample as a whole. Cut-off read from the data, not from the text of the source: active = growth inhibition above about 70%; inactive = the rest. Where a SMILES comes first, the peptide text is derived from it. The star is where a group is joined. Fmoc = O=C(OCC1c2ccccc2-c2ccccc21)*; OBn = c1ccc(CO*)cc1; tBu = CC(C)(C)*

Legend:
[1] = NCI Yeast Anticancer Drug Screen. Data for the rad50 strain (AID 155);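 note: 0% = growth of vehicle-only cultures of the same strain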; settings: S. cerevisiae rad50 strain growth inhibition; at 50.0 µM; hits give high values
In short: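 DNA repair mutant yeast, compound exposure, growth read-out; inhibition is taken relative to vehicle.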

[2] = NCI Yeast Anticancer Drug Screen. Data for the mec2-1 strain (AID 157); settings: S. cerevisiae mec2-1 strain, at 50.0 µM, hits give high values
In short: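 Each compound was tested on mec2-1 yeast, a strain altered in DNA damage repair or cell cycle control. Growth inhibition is reported relative to vehicle.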

[3] = NCI Yeast Anticancer Drug Screen. Data for the sgs1 mgt1 strain (AID 161);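 note: 0% = growth of cultures given vehicle only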; settings: S. cerevisiae sgs1 mgt1 strain, at 50.0 µM, hits give high values
In short: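 Read-out: growth inhibition vs vehicle controls. Cells: mutant yeast strain deficient in DNA damage repair.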

[4] = NCI Yeast Anticancer Drug Screen. Data for the cln2 rad14 strain (AID 165);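 note: 0% = growth equal to vehicle treated cultures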; settings: S. cerevisiae cln2 rad14 strain, at 50.0 µM, hits give high values
In short: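 Test compounds were added to cln2 rad14 yeast cultures; inhibition of growth was then determined by comparison with vehicle treatment.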

[5] = NCI Yeast Anticancer Drug Screen. Data for the bub3 strain (AID 167); settings: S. cerevisiae bub3 mutant strain, at 50.0 µM, hits give high values
In short: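 In this screen, a yeast mutant lacking normal mitotic checkpoint function is challenged with compound. Relative growth versus vehicle gives the inhibition value.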

[6] = NCI Yeast Anticancer Drug Screen. Data for the mlh1 rad18 strain (AID 175); settings: S. cerevisiae mlh1 rad18 strain growth inhibition; at 50.0 µM; hits give high values
In short: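 Inhibition values reflect reduced growth of mutant yeast versus vehicle-treated controls following compound exposure; the mutations affect DNA damage repair.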

Measured: growth inhibition

CCOC(=O)c1[nH]c2cccc3c2c1CC[C@H](NC(=O)C(F)(F)F)C3=O
inactive: [1] -5.1% | [2] 9.3% | [3] 10.8% | [4] 18.2% | [5] 0.95% | [6] 8.3%

CCOc1nc(N)nc(C)c1N=Nc1ccccc1OC
inactive: [1] 12.7% | [2] 9.05% | [3] 14.4% | [4] 35.9% | [5] 11.5% | [6] 13.5%

C[C@@]12CCC(=O)C=C1CC[C@H]1C2CC[C@]2(C)C1CC[C@H]2C(=O)COC(=O)CCC(=O)O (stereo not given in full)
inactive: [1] -1.85% | [2] -7.8% | [3] 21.1% | [4] -22.4% | [5] 2.55% | [6] -33.7%

Cc1nnnn1[C@H]1C(C#N)CC2[C@@H]3CCC4=Cc5nnnn5CC[C@]4(C)C3CC[C@@]21C (stereo not given in full)
inactive: [1] 23.3% | [2] 27.4% | [3] 23% | [4] 16.6% | [5] 13.2% | [6] 25.2%

COC(=O)C1CC[N-]CC1.COC(=O)C1CC[N-]CC1.[Cl][Pt+2][Cl]
inactive: [1] -0.15% | [2] 6.9% | [3] -6.8% | [4] -24.4% | [5] -4.15% | [6] 21.2%

CCCCCCCCCCCCCC(=O)OCCN(C)C
inactive: [1] 4.1% | [2] -2.6% | [3] 7.7% | [4] -32.6% | [5] -14.4% | [6] -12.4%

C[N+](C)(Cn1nc(Cl)c2ccc([N+](=O)[O-])cc21)Cn1nc(Cl)c2ccc([N+](=O)[O-])cc21
inactive: [1] 43.6% | [2] -5% | [3] 18.8% | [4] 28.1% | [5] -0.25% | [6] 27.9%

CC(OC(C)(C)C)C(NC(=O)OCC1c2ccccc2-c2ccccc21)C(=O)NC(Cc1ccccc1)C(=O)OCc1ccccc1 (stereo not given) (Fmoc-Thr(tBu)-Phe-OBn; configuration not given here)
inactive: [1] -32.2% | [2] -7.7% | [3] -4.5% | [4] -15.7% | [5] -18.6% | [6] 0.45%

CCN(CC)CCN(C(=S)Nc1ccccc1)c1ccccc1
inactive: [1] 5% | [2] 28.1% | [3] 17.6% | [4] -10.1% | [5] 9.5% | [6] 27.4%

CC(=O)C(C)C(=O)N1C(=O)N(C)C2(C)N(C)C(=O)NC12C (stereo not given)
inactive: [1] 2.05% | [2] -45.3% | [3] -24.3% | [4] 8.4% | [5] -5.8% | [6] 7.3%

Cc1onc(-c2c(Cl)cccc2Cl)c1C(=O)SC1=NC(C)N2C(SC(=O)c3c(-c4c(Cl)cccc4Cl)noc3C)=NC(C)N12 (stereo not given)
inactive: [1] 26.6% | [2] 7.4% | [3] 11.3% | [4] 11.7% | [5] 18.6% | [6] 16.6%

Cn1cc(-n2[nH]c(=O)n(-c3ccccc3)c2=O)c(=O)n(C)c1=O
inactive: [1] -50% | [2] 8.2% | [3] -1.1% | [4] -21.3% | [5] 16.1% | [6] 13.3%

CCc1nc(N)nc(-c2nc(N)nc(CC)c2C)c1C
inactive: [1] 10.8% | [2] -2.4% | [3] -8.4% | [4] -7.8% | [5] -29.4% | [6] 15.8%

OCC(O)C(O)C(O)c1nn(-c2ccc(Cl)cc2)c2nc3cc(Cl)c(Cl)cc3nc12 (stereo not given)
inactive: [1] 1.85% | [2] -28.6% | [3] -33.9% | [4] 15.4% | [5] 4.4% | [6] 0.85%

CCN(CC)C(=O)C1(C)NS(=O)(=O)c2ccccc2C1=O (stereo not given)
inactive: [1] -7.05% | [2] 10.1% | [3] -4.15% | [4] -31.9% | [5] -10.8% | [6] -9.45%

CN(C)S(=O)(=O)c1ccc(Nc2ccc(O)c3c2C(=O)c2c([N+](=O)[O-])ccc(O)c2C3=O)cc1
inactive: [1] 54.9% | [2] 13.4% | [3] -31.9% | [4] -8.3% | [5] -27.8% | [6] 26.1%

[Cl][Bi]([O]c1ccccn1)[O]c1ccccn1
inactive: [1] 9.9% | [2] -1.55% | [3] -13.4% | [4] 17.4% | [5] 28.6% | [6] -25.8%

CCCCCCCCCCCC(=O)OC(COC(N)=O)COc1ccc(Cl)cc1 (stereo not given)
inactive: [1] -34.2% | [2] -59.5% | [3] -18.9% | [4] 0.3% | [5] -10.2% | [6] -46.4%

COc1ccc(NC(=O)CCC(=O)CC(=O)c2ccc(C)cc2)cc1
inactive: [1] -18.6% | [2] 31.1% | [3] 39.6% | [4] -23.4% | [5] 17.9% | [6] 36.2%

NS(=O)(=O)c1cc2c(cc1Cl)NC(C(=O)NNC(=O)c1ccncc1)=NS2(=O)=O
inactive: [1] -1.6% | [2] -16.5% | [3] -4.8% | [4] 1.3% | [5] -11.9% | [6] -20.4%
